Assay outcomes as filed in PubChem BioAssay.
KCNH2 WT inh: qHTS for Inhibitors of KCHN2 3.1: Wildtype qHTS; AID 720551, 2013; activity change, % at 1.84 µM; Voltage-gated inwardly rectifying potassium channel KCNH2 (Homo sapiens), Q12809; U2OS, BacMam KCNH2, thallium flux FluxOr; stronger effect = lower value; 340,000 tested, 0.37% active;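 active = maximum activity change below -70%; inconclusive = maximum activity change between -70% and -50%; inactive = maximum activity change above -50%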; also: % is scaled to controls: 0 for no effect and ±100 for the full control effect
Target sequence (Q12809 whole entry, looked up): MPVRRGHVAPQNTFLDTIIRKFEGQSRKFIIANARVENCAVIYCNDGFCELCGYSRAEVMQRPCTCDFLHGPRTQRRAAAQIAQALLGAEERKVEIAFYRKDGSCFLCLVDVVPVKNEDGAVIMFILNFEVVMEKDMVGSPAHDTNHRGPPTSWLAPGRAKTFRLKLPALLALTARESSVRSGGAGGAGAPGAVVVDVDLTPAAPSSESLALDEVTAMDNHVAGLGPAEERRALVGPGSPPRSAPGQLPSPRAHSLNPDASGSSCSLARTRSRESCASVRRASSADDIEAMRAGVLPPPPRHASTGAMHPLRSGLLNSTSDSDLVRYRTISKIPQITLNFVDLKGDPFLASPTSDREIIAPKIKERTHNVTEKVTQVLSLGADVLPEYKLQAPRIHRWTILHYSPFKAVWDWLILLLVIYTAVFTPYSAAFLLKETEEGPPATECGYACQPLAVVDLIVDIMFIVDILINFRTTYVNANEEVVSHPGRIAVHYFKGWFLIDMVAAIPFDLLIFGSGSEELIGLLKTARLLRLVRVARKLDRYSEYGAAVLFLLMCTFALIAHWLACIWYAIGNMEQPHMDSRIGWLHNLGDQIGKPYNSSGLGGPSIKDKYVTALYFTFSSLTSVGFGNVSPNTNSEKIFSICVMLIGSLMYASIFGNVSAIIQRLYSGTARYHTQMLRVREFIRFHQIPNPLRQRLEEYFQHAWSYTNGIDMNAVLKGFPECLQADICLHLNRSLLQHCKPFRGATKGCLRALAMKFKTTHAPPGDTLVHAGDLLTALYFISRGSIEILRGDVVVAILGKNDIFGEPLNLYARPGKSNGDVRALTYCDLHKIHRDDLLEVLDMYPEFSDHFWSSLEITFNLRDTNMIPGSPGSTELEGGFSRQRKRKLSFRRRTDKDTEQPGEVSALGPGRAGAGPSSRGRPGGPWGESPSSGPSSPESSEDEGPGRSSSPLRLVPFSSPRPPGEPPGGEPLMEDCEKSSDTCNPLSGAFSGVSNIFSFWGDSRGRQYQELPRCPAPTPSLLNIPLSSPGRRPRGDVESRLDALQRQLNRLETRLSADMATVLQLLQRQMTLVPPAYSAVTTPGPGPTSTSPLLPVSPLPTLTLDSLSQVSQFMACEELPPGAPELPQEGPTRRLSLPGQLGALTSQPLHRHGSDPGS
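U2OS cells transduced with wild-type KCNH2 virus are loaded with FluxOr dye for 45 min, and thallium flux is measured in kinetic reads before and after stimulation buffer. Rate constants are normalized to DMSO controls.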
EPAC1 ag: qHTS for Agonist of cAMP-regulated guanine nucleotide exchange factor 3 (EPAC1): primary screen | EPAC1 agonist qHTS, biochemical assay; response scale: 100% = response to 6.5 mM cAMP | Potency, µM (top dose mostly 154 µM), for the others: at the top dose activation, usual class: activators | 360,000 tested, 0.073% active | AID 720707, 2013; also: potency is read from the fitted curve at half-maximal effect; nearly all actives have a fitted effect of over 60% in size
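EPAC1 100 nM, Rap1B–BODIPY-GDP 250 nM, unlabeled GDP 50 uM; compound titration; 5 min RT; kinetic read ex480/em540 at 5-min intervals ×30 min; data normalized to 6.5 mM cAMP agonist control.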
EPAC1 antagonist: qHTS for Antagonist of cAMP-regulated guanine nucleotide exchange factor 3 (EPAC1): primary screen | Rap guanine nucleotide exchange factor 3 (Homo sapiens), O95398 | EPAC1 GEF assay, Rap1b-BODIPY-GDP exchange fluorescence | Potency, µM (series often up to 115 µM), without a hit: at the top dose activity change, negative = inhibition, most hits filed as inhibitors | 360,000 tested, 0.14% active;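 also: potency is read from the fitted curve at half-maximal effect; plate controls were vehicle for no effect and positive control for full effect; nearly all actives have a fitted effect of over 50% in size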
EPAC2 ag: qHTS for Agonist of cAMP-regulated guanine nucleotide exchange factor 4 (EPAC2): primary screen. Rap guanine nucleotide exchange factor 4 (Homo sapiens), Q8WZA2. EPAC2 activation, biochemical qHTS; response scale: 100% = 6.5 mM cAMP response. Potency, µM (top dose mostly 154 µM), inactives show top-dose activation, most hits filed as activators. 360,000 tested, 0.079% active. AID 720711, 2013; also: potency is read from the fitted curve at half-maximal effect; nearly all actives have a fitted effect of over 50% in size
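Each well held 100 nM EPAC2, 250 nM RAP1B-BODIPY-GDP and 50 uM GDP. Fluorescence, read at 5-min intervals to 30 min, was referenced to a 6.5 mM cAMP positive control.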
KCNH2 3.1 inh: qHTS for Inhibitors of KCHN2 3.1: Mutant qHTS; Potassium voltage-gated channel subfamily H member 2, brain isoform KCNH2 3.1 (human); U2OS KCNH2 3.1, thallium flux FluxOr; stronger effect = lower value; activity change, % (tested at about 1.8 µM); 340,000 tested, 0.95% active; AID 720553, 2013;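 active = maximum activity change below -70%; inconclusive = maximum activity change from -70% to -50%; inactive = maximum activity change above -50%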;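 also: thallium influx rate constant from kinetic fluorescence after stimulation buffer; % is scaled to controls: 0 for no effect and ±100 for the full control effect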
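We transduce U2OS cells with the mutant 3.1 virus, culture them overnight, load FluxOr with Red40 quencher for 45 min, then add stimulation buffer and read kinetically for 2 min to derive a normalized rate constant.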
EPAC2 antag: qHTS for Antagonist of cAMP-regulated guanine nucleotide exchange factor 2 (EPAC2): primary screen | EPAC2 GEF exchange of Rap1B-BODIPY-GDP, fluorescence | Potency, µM (highest dose often 114 µM), inactives show at the highest dose activity, negative = inhibition, actives largely listed as inhibitors | 360,000 tested, 0.18% active; also: potency is read from the fitted curve at half-maximal effect; % is scaled to controls: 0 for no effect and ±100 for the full control effect; nearly all actives have a fitted effect of over 45% in size
* hit, by the source's call; ? = inconclusive; / = no result shown. An excerpt weighted towards active compounds, which were near 1.4% of everything screened. Unless noted, calls follow the shape of the dose curve; as a rule, active = well fitted curve in the direction sought with a large enough effect; inconclusive = small, poorly fitted or top-dose-only effect, or another doubt; inactive = no such curve, though single readings can be large; an effect the other way counts as inactive or inconclusive.

SMILES | KCNH2 WT inh | EPAC1 ag | EPAC1 antagonist | EPAC2 ag | KCNH2 3.1 inh | EPAC2 antag
CCOc1ccc(NC(=O)Nc2c(C)n(C)n(-c3ccccc3)c2=O)cc1 | 24.8 | -9.8% | 20.7% | -2.1% | -1.7 | 4.1%
CCC(C(=O)NC1CCCCC1)n1c(SCc2ccccc2F)nc2ccncc21 (stereo not given) | 4.8 | -5.1% | 10.8% | 3.1% | -117.9* | 6.8%
CSc1ccc(CN2CCN(Cc3ccc([N+](=O)[O-])cc3)CC2)cc1 | -111.8* | -0.8% | 3.7% | 7.2% | -110.1* | -3.8%
O=c1[nH]nc(-c2ccccc2)c2ccccc12 | -10.6 | 2.3% | -3.6% | 4.8% | -113.0* | -0.8%
CC1CN(S(=O)(=O)c2cccc(C(=O)Nc3ccccc3N3CCOCC3)c2)CC(C)O1 (stereo not given) | -10.5 | 25.1µM* | -18.6% | 1.8% | -42.0 | 10.7%
COc1ccc(/C=N/NC(=O)c2ccc(Cl)c(S(N)(=O)=O)c2)cc1OCC(N)=O | 7.0 | 6.5% | -11.8% | 3.2% | -3.0 | 1.7%
O=C(O)COC(=O)Cc1ccccc1Nc1c(Cl)cccc1Cl | 0.3 | -20.4% | 0.4% | 5.7% | 3.8 | -25.2%
CC(=O)N1CCOc2ccc(S(=O)(=O)NCC3CCC(C(=O)Nc4ncccc4C)CC3)cc21 (stereo not given) | 3.2 | 13.2% | 4.1% | 7.9% | 0.8 | 1.1%
CC(C)C[C@H]1CNC(=S)N1C[C@H]1CCCN1C[C@H](Cc1ccccc1)N1C[C@H](CC(C)C)N(CCc2ccccc2)C1=S | / | -2.5% | -6.3% | 0.7% | / | -16.9%
Cc1ccc(C(=O)NCCN2C3=NC[C@H](Cc4ccc(O)cc4)N3C[C@H]2Cc2ccc(O)cc2)cc1Br | -3.3 | -5.0% | -6.9% | 3.7% | -9.3 | 10.8%
O=C1c2ccccc2C(=O)N1Cc1ccco1 | -19.6 | 3.7% | 3.3% | -7.1% | 7.4 | 5.3%
CCOc1ccc(NC(=O)CN(C)C(=O)c2cc(C3CC3)nn2-c2ccccc2)cc1OCC | 2.1 | 31.6µM* | -6.7% | -8.0% | -6.1 | -15.1%
Cc1ccc(S(=O)(=O)N2CCCN(C(C)c3nc4ccccc4c(=O)[nH]3)CC2)cc1 (stereo not given) | -280.2* | 3.9% | -15.7% | 6.6% | -1.2 | -9.4%
CN(CC(=O)Nc1ccc(F)cc1)CC(=O)N(C)C1(C#N)CCCCC1 | 0.3 | 0.4% | 16.6% | 7.7% | -115.0* | 7.8%
CSc1nc2ccc(NC(=O)CSc3nnc(N)s3)cc2s1 | -8.7 | 1.4% | -10.8% | 8.9% | -90.6* | -3.0%
COc1ccc(-n2nnnc2C2(C)CCC(=O)N2Cc2ccccc2)cc1 (stereo not given) | / | 8.1% | 0.6% | 6.0% | / | 3.9%
Cc1ccc(/C=C(\CCC(=O)O)c2nc3ccccc3s2)cc1[N+](=O)[O-] | -3.9 | 27.2% | 79.4µM* | 2.4% | -22.9 | -1.5%
Oc1c(Br)cc(/C=N/n2c(-c3ccccc3)n[nH]c2=S)c(O)c1Br | -17.8 | 1.5% | -14.3% | 6.2% | -8.7 | -0.5%
CSc1nc(C)cc(C)c1S(=O)(=O)c1ccccc1C | -12.6 | 12.6% | -16.7% | 21.0% | 12.5 | 35.5µM*
O=C(NOCc1cscn1)Nc1ccccc1 | 44.6 | 3.5% | -5.2% | 6.1% | -5.2 | 0.9%
